Legend:
[1] = target: T1, Aspartate--tRNA(Asp/Asn) ligase (Mycobacterium tuberculosis (strain ATCC 25618 / H37Rv)) (UniProt P9WFW3); assay: Assay for Asp RNA synthetase-1 from Mycobacterium tuberculosis; type: functional; design: scale not given: direction of the effect not stated beside the values; conditions: 30 µM; also: in the data most compounds retested in dose-response had high values
T1 sequence (whole entry): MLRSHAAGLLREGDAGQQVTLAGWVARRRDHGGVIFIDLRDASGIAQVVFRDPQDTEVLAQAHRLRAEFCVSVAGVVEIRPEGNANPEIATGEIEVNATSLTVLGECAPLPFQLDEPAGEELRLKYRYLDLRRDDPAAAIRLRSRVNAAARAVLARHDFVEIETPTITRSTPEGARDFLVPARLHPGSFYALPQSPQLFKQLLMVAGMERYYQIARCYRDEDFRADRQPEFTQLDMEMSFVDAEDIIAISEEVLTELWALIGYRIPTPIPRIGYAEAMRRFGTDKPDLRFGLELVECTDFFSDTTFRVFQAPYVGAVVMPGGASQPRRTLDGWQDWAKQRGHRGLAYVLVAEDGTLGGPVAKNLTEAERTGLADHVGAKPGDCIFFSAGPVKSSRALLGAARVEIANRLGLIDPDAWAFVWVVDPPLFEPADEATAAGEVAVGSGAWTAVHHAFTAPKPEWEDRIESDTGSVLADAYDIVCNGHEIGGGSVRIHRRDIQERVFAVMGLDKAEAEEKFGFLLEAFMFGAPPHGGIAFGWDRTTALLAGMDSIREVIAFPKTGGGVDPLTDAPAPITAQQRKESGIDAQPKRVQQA

[2] = target: Shiga toxin 2 (Escherichia coli O157:H7) (UniProt P09385+P09386); assay: E. coli 0.157:H7 Shiga Toxin SOP - stx2 screening assay; type: functional; design: scale not given: direction of the effect not stated beside the values; conditions: 30 µM

SMILES | Percent Effect [1] | Percent Effect [2]
O=C1CC(N(C(=O)c2ccc3[nH]c4c(c3c2)CCCC4)C2CC2)C(=O)N1 (configuration not stated) | 1.2% | -28.8%
CN(Cc1nnc2n1CCC2)C(=O)NCCc1ccc2c(c1)OCO2 | 10.3% | 19.1%
Cc1nonc1CC(=O)N1C[C@@H]2CC[C@H](C1)N(Cc1ccccc1)C2=O | 1.39% | 2.88%
CCCn1c(C)c(CC(=O)N(C)CCOC)c2c1CC(C)(C)CC2=O | 1.4% | -6.17%
Cc1cnc(C(=O)N2CCCN(Cc3csc(C)n3)CC2)cn1 | -0.524% | -41.5%
c1ccc(-c2nnn3c2COC(CNCC2CCOCC2)C3)cc1 (configuration not stated) | 2.63% | -21.1%
CC(NC(=O)c1ccc2c(c1)OCC(=O)N2)c1ccccc1F (configuration not stated) | 7.05% | 24%
CN1CC(c2ccccc2)CC12CCN(C(=O)c1cncc(Cl)c1)CC2 (configuration not stated) | 0.408% | 12.5%
CCn1ccnc1CN1CCN(CCC(=O)NC(C)(C)C)CC1C (configuration not stated) | -4.35% | 15.4%
CCNC(=O)[C@@H]1C[C@H](NC(=O)Cc2ccsc2)CN1Cc1ccc(C)o1 | -0.518% | 18.7%
CC(C)[C@H](NC(=O)NC1CCS(=O)(=O)C1)C(=O)Nc1cccnc1 (some centres not stated) | -0.929% | -52.8%
CCS(=O)(=O)NC[C@]12COC[C@H]1CN(Cc1cccc(OC)c1)C2 | 0.596% | 1.39%
c1cnnc(N2CCCC(NCc3nnc(-c4ccco4)o3)C2)c1 (configuration not stated) | -0.7% | -79.7%
Cc1cc(C)cc(C2(C(=O)N3CCCC(n4cncn4)C3)CC2)c1 (configuration not stated) | 0.962% | 26.6%
Cc1cc(C[C@@H]2COC[C@@H]2NC(=O)CN2CCCC2)on1 | 4.6% | -10.1%
CCn1cnnc1C1CCN(C(=O)C(OC)c2ccccc2)CC1 (configuration not stated) | -2.71% | 9.67%

Source: ChEMBL document CHEMBL3988442, “University of Dundee, Small-Polar-MMV Screening Library” (2021)
